As usually defined, the inhibition is the relative decrease from the control value, in per cent.

Hit rate of the full screen: of about 88,000 compounds, about 260 (0.3%) were called active. For the sample, actives were picked, then their nearest neighbours and some compounds at random. Values without a mark were called inactive.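 How the source made its calls: active means compounds that reduce the energy-transfer binding signal between the protein and its labelled peptide by more than half; inactive means the rest.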

The values that follow come from PubChem BioAssay AID630 (Emory University Molecular Libraries Screening Center, 2007).

Chain of Mothers against decapentaplegic homolog 3 (Homo sapiens) (P84022 whole entry, looked up): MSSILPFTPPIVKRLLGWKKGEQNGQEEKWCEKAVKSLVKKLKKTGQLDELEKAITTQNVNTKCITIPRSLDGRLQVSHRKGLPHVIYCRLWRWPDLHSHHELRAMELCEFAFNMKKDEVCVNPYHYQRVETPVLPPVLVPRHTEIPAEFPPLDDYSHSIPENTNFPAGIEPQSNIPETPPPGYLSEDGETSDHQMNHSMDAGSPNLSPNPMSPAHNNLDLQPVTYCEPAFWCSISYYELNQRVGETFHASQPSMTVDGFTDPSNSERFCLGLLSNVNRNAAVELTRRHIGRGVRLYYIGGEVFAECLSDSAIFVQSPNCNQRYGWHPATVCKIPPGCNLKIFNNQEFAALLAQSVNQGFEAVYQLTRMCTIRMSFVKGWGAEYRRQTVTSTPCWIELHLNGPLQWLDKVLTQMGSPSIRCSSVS

This experiment has as its target Mothers against decapentaplegic homolog 3 (Homo sapiens) (UniProt P84022). The experiment is described as follows: Smad3/FoxH1 peptide binding inhibitors, primary screen, biochemical, TR-FRET (AID 630).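 Further: 0% = Smad3 plus labelled peptide maximal FRET and 100% = peptide-only background.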 The following applies: TR-FRET Smad3/Dy647-FoxH1 peptide binding, europium anti-His; at 25 µM; active compounds read high. For orientation: Time-resolved FRET reads energy transfer from a long-lived donor to a nearby acceptor.
`Cc1ccc(CS(=O)(=O)CCC(=O)NC2CC2)cc1`: the inhibition was 6.21%.
The result for `CC(=NCc1ccco1)c1c(C(F)(F)F)[nH]n(-c2nc3ccccc3s2)c1=O` reads 3.18%.
The result for `CCn1c(SCC(=O)Nc2ccc(OC)c(OC)c2)nnc1-c1c[nH]c2ccccc12` reads -6.68%.
In the case of `CC1CCCCC1NC(=O)C1CCCN1S(=O)(=O)c1cccc2nsnc12` (stereo not given) it was -19.4%.
In the case of `CC(C)Oc1ccc(Oc2ccc(C(F)(F)F)cn2)cc1`, the inhibition is 0.6%.
As for `Cc1cccc(NC(=O)CSc2nc3c(c(=O)[nH]2)CCCC3)c1C`, the inhibition was 5.9%.
The result for `CC(C)OC(=O)c1c(NC(=O)c2ccco2)sc2c1CCCC2` reads -1.98%; that for `COc1ccc(C(C)=O)cc1CN1C(=O)NC2(CCCCC2C)C1=O` (stereo not given), 3.22%.
In the case of `O=C(COc1ccccc1)Nc1nonc1NC(=O)COc1ccccc1` it was 8.67%.
Regarding `C[C@H](CCC(=O)O)[C@@H]1CC[C@@H]2[C@H]3CC[C@H]4C[C@@H](O)CC[C@]4(C)[C@@H]3C[C@H](O)[C@]21C`, the inhibition was -5.18%.
In the case of `CC1(CC(=O)O)O[C@@H]2CCCCC[C@H]2O1` (tested in a mixture with another compound) it was 14%; in that of `CCN(CC)Cc1cc(C(C)=O)ccc1O`, -9.81%; in that of `COc1ccc(C(=O)CN2C(=O)NC(C)(c3ccc(C)cc3)C2=O)cc1OC` (stereo not given), 0.23%.
The result for `CC(C)CCNC(=O)Cn1c(=O)oc2cc(S(=O)(=O)N3CC(C)CC(C)C3)ccc21` (stereo not given) reads 7.82%; that for `O=S1(=O)C=C(SCCN2CCCC2)c2ccccc21`, 17.4%.
Take `Cc1ccc(-c2noc(CSc3nnc(-c4cccs4)n3C)n2)cc1`: the inhibition is -3.4%.
In the case of `CC(C)c1nc2oc3c(N4CCN(C)CC4)ncnc3c2c2c1CCC2` it was 51.1% (active); in that of `O=C(N/N=C/c1ccc(O)cc1)/C(=C/c1ccc([N+](=O)[O-])cc1)NC(=O)c1ccccc1`, -3.81%; in that of `Cc1cc2c(cc1C)NC1=C(N2)O[C@H](c2c[nH]c3ccc(COc4ccccc4)cc23)C1=O`, 81.3% (active).
The result for `Cc1cccn2c(=O)c(/C=C(\C#N)S(=O)(=O)c3ccc(Cl)cc3)c(N3CCC(C(N)=O)CC3)nc12` reads 0.22%; that for `Cc1cccc(-n2c(N)cc(=O)nc2SC(C)C(=O)NC2CCCCC2)c1` (stereo not given), 5.17%; that for `CS(=O)(=O)c1ccc(/C=N/NC(N)=S)cc1`, 20.2%.
The result for `Cc1ccc(-n2c(=O)cc(N3CCN(Cc4ccccc4)CC3)[nH]c2=O)cc1` reads 2.1%; that for `Cc1ccc(-c2cc(C(=O)NCC3CCCO3)c3ccccc3n2)o1` (stereo not given), 0.54%.
On to `COc1cccc(N=c2oc3c(C)ncc(CO)c3cc2C(N)=O)c1`, for which the inhibition is 10.9%.
In the case of `CCOC(=O)CN(Cc1ccc(OC)c(OC)c1)S(=O)(=O)c1ccc(OC)cc1` it was 3.33%; in that of `c1ccc2c(-c3nn4nnnc4c4ccccc34)cccc2c1`, 1.52%.
The result for `COC(=O)c1ccc(NC(=O)C23CC4CC(C2)CC(n2cnc(Cl)n2)(C4)C3)cc1` reads 4.51%; that for `CCOc1c(Cl)cc(/C=N/O)cc1OC`, 5.66%.
The result for `CCOC(=O)c1ccc2c(c1)nc(SCC(=O)NC(C)C)n2CC` reads 20%; that for `CCC1CCCCN1CCCNC(=O)C1CCC(Cn2c(=O)[nH]c3ccccc3c2=O)CC1` (stereo not given), 14.2%; that for `Cc1nc(NC(=O)C2CCCCC2)sc1C`, 10.5%.
For the compound `CCOc1ccc(N=C2NC(=O)S/C2=C\c2ccc(O)cc2)cc1`, the inhibition was -8.11%.
Regarding `Cc1ccnc(NC(=O)c2ccc(NC(=O)c3ccco3)cc2)c1`, the inhibition was 8.59%.
In the case of `Cc1cc(S(=O)(=O)NC2CCCCC2)ccc1OCC(=O)NCc1cccnc1`, the inhibition is 8.87%.
On to `O=C(Nc1ccc(Oc2ccccc2)cc1)c1ccco1`, for which the inhibition is -3.88%.
Regarding `Cc1cc(N/C=C\C(=O)c2ccc(Cl)c(Cl)c2)no1`, the inhibition is -20.1%.
The result for `C[C@H]1O[C@@H](CC(=O)O)Cc2c1c(O)c1c(O)cc(-c3cc(=O)c4c(=O)c5c(c(=O)c=4c3=O)C[C@H](CC(=O)O)O[C@@H]5C)c(O)c1c2O` reads 95.5% (active); that for `COc1ccc(NC(=S)N2N=CCC2c2ccccc2)cc1` (stereo not given), -1.54%; that for `Cc1ccc(S(=O)(=O)N(C)C2(C)CCS(=O)(=O)C2)cc1` (stereo not given), -7.37%.
In the case of `O=S(=O)(O)c1ccc(O)c2ncccc12.O=S(=O)(O)c1ccc(O)c2ncccc12.[Zn]` it was 63.9% (active); in that of `COc1ccc(-c2nn(-c3ccccc3)cc2C(=O)Nc2nccs2)cc1OC`, -5%; in that of `CCOC(=O)C(C)n1cnc2sc(C)c(C)c2c1=O` (stereo not given), 5.75%.
The result for `Cc1ccc(C)c(N2C(=O)CS/C2=N\NC(=O)c2ccccc2Cl)c1` reads 3.21%; that for `Cc1cccc(C)c1NC(=O)CSc1nnc(-c2ccccc2)n1Cc1ccc2c(c1)OCO2`, 14.3%.
Regarding `Cc1cc(NC(=O)CS(=O)(=O)c2cn(C)c3ccccc23)no1`, the inhibition is -0.74%.
Consider `CCC(CC)C(=O)N1CC(=O)Nc2ccc(Br)cc2C1c1ccccc1` (stereo not given), for which the inhibition was 1.61%.
The result for `Cc1ccc(-c2cnc(NC(=O)CCC(=O)N(C)Cc3ccccc3)n2C)cc1` reads 8.43%; that for `NC1=NC(=O)C2(COC(c3ccccc3Cl)OC2)S1` (stereo not given), 8.22%.
The result for `OC(COc1ccc2ccccc2c1)Cn1cncn1` (stereo not given) reads 6.06%; that for `CCOc1ccc(C(O)Cc2nc3ccccc3n2C)cc1` (stereo not given), 3.1%.
In the case of `O=C(O)c1ccc(C(=O)c2ccccc2C(=O)O)cc1C(=O)O` it was 63.5% (active); in that of `Cc1cc(C)nc(N2CCN(c3ncnc4c3oc3ccccc34)CC2)n1`, 2.31%; in that of `O=C(O)CCCCc1nc2ccccc2s1`, -2.94%.
`O=C(Nc1ccccc1C(=O)NCCCn1ccnc1)c1ccc(Cl)cc1Cl`: the inhibition was -0.02%.
The result for `COC(=O)C1=C(C)Nc2ncnn2C1c1cccnc1` (stereo not given) reads -10.7%; that for `CC(C)Nc1ncnc2c1nnn2Cc1ccccc1`, -8.78%.
In the case of `Cc1cc2cc(CNC(=O)c3cccs3)ccc2[nH]1` it was 4.85%.
The result for `C=CCN(N=Nc1cccc([N+](=O)[O-])c1)c1cccc([N+](=O)[O-])c1` reads 5.93%; that for `COc1ccc(CN(CC(=O)NC2CCCC2)C(=O)CCC(=O)Nc2cc(C)on2)cc1`, -0.48%; that for `O=C(O)c1c(Br)c(Br)c(Br)c(Br)c1C1c2ccc(O)cc2Oc2cc(O)ccc21`, 93.1% (active).
Turning to `CCOC(=O)C1=C(C)NC(SC)=NC1c1ccccc1` (stereo not given), the inhibition was -3.1%.
The result for `CC1(C)CC(=O)C=C(N2CCCC2)C1` reads -13.5%; that for `COC(=O)c1ccc(CSc2nc3cc(Cl)ccc3o2)cc1`, 8.67%.
On to `Cc1ccc(-n2ccc(=O)c(C(=O)O)n2)cc1`, for which the inhibition was 0.02%.
The result for `O=C(O)c1ccc(C(=O)O)c2c(C(=O)O)ccc(C(=O)O)c12` reads -1.5%; that for `O=C(c1cc2sccc2n1Cc1ccc(F)cc1)N1CCc2ccccc21`, 4.44%; that for `O=C(NC1CCC(O)CC1)c1ccc(S(=O)(=O)NCc2ccco2)cc1` (stereo not given), 1.61%.
The result for `CC(=O)Nc1ccc(OCC(O)CN2CCN(c3ccccc3Cl)CC2)cc1` (stereo not given) reads 4.39%; that for `C=CCC(NCc1ccco1)c1ccc(OC)cc1` (stereo not given), 2.67%; that for `Cc1cccc(C(=O)Nc2ccccc2N2CCN(c3ccc(F)cc3)CC2)c1`, 3.31%.
In the case of `CC(=O)C1=C(C)NC(C)=C(C(C)=O)C1c1cn(-c2ccccc2)nc1-c1cccs1` it was -6.06%; in that of `Cc1oc(-c2ccccc2Cl)[n+]([O-])c1C`, 2.52%; in that of `Cc1oc2nc(SCC(=O)Nc3ccc(S(N)(=O)=O)cc3)nc(NC(=O)c3ccccc3)c2c1C`, -117%.
Regarding `C=C(C)CNC(=S)/N=c1\scc(C)n1CC`, the inhibition is 91.6% (active).
In the case of `CC(NC(=O)C1CCC(CNc2c(N3CCOCC3)c(=O)c2=O)CC1)c1ccccc1` (stereo not given) it was -2.58%; in that of `Cn1ncc2c(Nc3cccc4ccccc34)ncnc21`, 2.63%.
The result for `Cc1nn(-c2ncc(C(F)(F)F)cc2Cl)c(=O)n1-c1ccccc1` reads 9.91%; that for `CCCNC(=O)N1CCN(C(=O)NCCC)CC1`, 0.05%; that for `CNC(=O)c1nnc(Cc2ccc(Cl)cc2)o1`, -6.06%.
In the case of `O=C(CSCc1ccc(Cl)cc1)N1CCCCC1` it was -8.93%.
Consider `O=C(O)[C@@H]1CS[C@]2(CCCN(Cc3ccccc3)C2)N1`, for which the inhibition is 7.7%.
The result for `Nn1c(Cc2cccc3ccccc23)nnc1SCC(=O)N1CC(=O)Nc2ccccc21` reads -9.99%.
On to `COc1cc(OC)c(-n2c(C)cc(C=O)c2C)cc1Cl`, for which the inhibition was 2.99%.
The result for `Cc1ccccc1CSCCNC(=O)c1ccc(Cl)c(S(=O)(=O)N2CCOCC2)c1` reads 4.77%; that for `CCOc1ccc(S(=O)(=O)NCC2CCCO2)cc1` (stereo not given), -12%; that for `CCOCCOCCC(C(=O)O)P(=O)(c1ccccc1)c1ccccc1` (stereo not given), 71.7% (active).
As to `Clc1ccc(C2=CSC3=Nc4cccc5cccc(c45)N23)cc1`, the inhibition was 19.6%.
In the case of `Cc1nnc(SCc2nc3ccccc3nc2C)s1` it was 1.94%; in that of `Cn1c2c(c(=O)n(C)c1=O)C(c1cccc([N+](=O)[O-])c1)Nc1ccccc1O2` (stereo not given), -10.5%.
